These results are taken from PubChem BioAssay (NCATS).

Records with an inconclusive call do not appear. Where a call stands in place of a potency, no number is given. Active and inactive are the calls of the source. Unless noted, calls follow the shape of the dose curve; as a rule, active = well fitted curve in either direction with a large enough effect (not every such curve was filed as active); inconclusive = small, poorly fitted or top-dose-only effect, or another doubt; inactive = flat fitted curve, though single readings scatter.

3',5'-cyclic-AMP phosphodiesterase 4B (Homo sapiens), sequence (Q07343 whole entry, looked up): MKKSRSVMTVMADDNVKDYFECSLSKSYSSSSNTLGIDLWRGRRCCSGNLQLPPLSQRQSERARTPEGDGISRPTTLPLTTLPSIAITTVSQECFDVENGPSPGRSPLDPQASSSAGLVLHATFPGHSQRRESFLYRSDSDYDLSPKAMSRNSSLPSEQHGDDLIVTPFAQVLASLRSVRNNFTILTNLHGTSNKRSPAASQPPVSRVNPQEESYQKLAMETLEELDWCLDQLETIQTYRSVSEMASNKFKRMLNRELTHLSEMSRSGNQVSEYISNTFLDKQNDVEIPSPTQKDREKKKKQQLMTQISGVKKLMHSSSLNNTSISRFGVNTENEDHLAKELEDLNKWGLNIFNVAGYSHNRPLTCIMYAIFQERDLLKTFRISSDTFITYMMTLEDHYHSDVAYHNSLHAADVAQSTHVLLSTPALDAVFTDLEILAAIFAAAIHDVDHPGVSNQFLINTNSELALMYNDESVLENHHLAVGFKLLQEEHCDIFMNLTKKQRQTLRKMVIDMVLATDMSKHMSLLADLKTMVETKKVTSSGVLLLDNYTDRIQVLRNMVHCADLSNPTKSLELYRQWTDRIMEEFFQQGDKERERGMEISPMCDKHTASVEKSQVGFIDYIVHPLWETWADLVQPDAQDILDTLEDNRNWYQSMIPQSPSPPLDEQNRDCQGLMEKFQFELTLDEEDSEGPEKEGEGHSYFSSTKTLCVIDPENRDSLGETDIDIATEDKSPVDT

The first test has as its target Mitogen-activated protein kinase 10 (Mus musculus) (UniProt Q61831). Put plainly: JNK3 AlphaScreen Assay (AID 530).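 Also: kinase came from lysate of stimulated human HepG2 cells.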 Also: potency is read from the fitted curve at half-maximal effect. The note with it: JNK3 lysate, c-Jun phosphorylation; series mostly up to 25.6 µM. An outline of the steps:
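Compound titrations were preincubated 15 minutes at room temperature with substrate, antibody and pre-activated JNK3-containing HepG2 lysate. Reactions were started with 10 uM ATP and stopped with EDTA-containing bead buffer for AlphaScreen detection.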
In general terms: Alpha assays give light when donor and acceptor beads are brought close together.
Consider `CCO[C@H]1O[C@@H]([C@H](COCc2ccccc2)OCc2ccccc2)[C@@H](OCc2ccccc2)[C@H]1O`, for which the Potency entry is “inactive”. Same read-out and setting: for `FC(F)(F)c1ccccc1-c1ccc2ncnc(NC3CCNCC3)c2c1` the value was “inactive”; for `Cc1cc2ccc(=O)oc2cc1OC[C@@H](O)C(C)(C)O`, “inactive”; for `C1CCC(C(C[C@@H]2CCCCN2)C2CCCCC2)CC1`, “inactive”. Consider `COc1cc(N[C@@H](C)CCCN)c2ncccc2c1`, for which the Potency result was “inactive”. On the same count and under the same terms, for `CC(C)(C)NC(=O)[C@@H]1C[C@H]2CCCC[C@@H]2CN1C[C@H](O)[C@H](Cc1ccccc1)NC(=O)[C@@H](CC(N)=O)NC(=O)c1ccc2ccccc2n1` the value was “inactive”; for `COC(=O)C1=C(C)NC(C)=C(C(=O)OCCN(C)Cc2ccccc2)[C@H]1c1cccc([N+](=O)[O-])c1`, “inactive”; for `CC/C=C\C[C@H]1C(=O)CC[C@@H]1CC(=O)O`, “inactive”. On the same count and under the same terms, the same measure for `COc1cccc(-c2nc(NCCc3c[nH]c4ccc(OC)cc34)c3ccccc3n2)c1`: “inactive”; for `C[C@@H](CN1c2ccccc2Sc2ccccc21)N(C)C`: “inactive”. On the same count and under the same terms, for `C[C@@H](Cc1cccc(C(F)(F)F)c1)NCCOC(=O)c1ccccc1` the value was “inactive”; for `C=Cc1c(C)c2cc3nc(cc4[nH]c(cc5nc(cc1[nH]2)C(C)=C5CCC(=O)O)c(CCC(=O)OC)c4C)[C@@]1(C)C3=CC=C(C(=O)OC)[C@H]1C(=O)OC` (tested in a mixture with another compound), 316 nM [activator] (active). Consider `C=C(C)[C@H]1CC[C@]2(C(=O)O)CC[C@]3(C)[C@@H](CC[C@H]4[C@@]5(C)CC[C@@H](O)C(C)(C)[C@@H]5CC[C@@]43C)[C@H]12`, for which the Potency entry was “inactive”. Same read-out and setting: for `Nc1ncnc2c1ncn2[C@@H]1O[C@H](COP(=O)(O)O)[C@@H](O)[C@@H]1O` the value was “inactive”; for `CO[C@]1(NC(=O)[C@H](C(=O)O)c2ccc(O)cc2)C(=O)N2C(C(=O)O)=C(CSc3nnnn3C)CO[C@H]21`, “inactive”; for `COc1ccc2c(c1)N(C[C@@H](C)CN(C)C)c1ccccc1S2`, “inactive”.

As for `CCN(CC)CCOC(=O)[C@@H](c1ccccc1)C1CCCCC1`, the Potency entry was “inactive”.

For the compound `O[C@@](CCN1CCCCC1)(c1ccccc1)[C@@H]1C[C@H]2C=C[C@@H]1C2`, the Potency entry is “inactive”. Still for that read-out and setting: the same measure for `C[C@@](N)(C(=O)O)c1cccc(CC(=O)O)c1`: “inactive”; for `NCCC(=O)N[C@@H](Cc1cnc[nH]1)C(=O)O`: “inactive”. The same measure, in the same setting: the same measure for `C/C(=C\CNc1ncnc2nc[nH]c12)CO`: “inactive”; for `CCC(=O)[C@@]1(C)[C@H](C)C[C@@H]2[C@@H]3CCC4=CC(=O)C=C[C@@]4(C)[C@H]3[C@H](O)C[C@]21C`: “inactive”. On the same count and under the same terms, the same measure for `Nc1ncn([C@H]2O[C@@H](CO)[C@@H](O)[C@@H]2O)c(=O)n1`: “inactive”; for `C[C@@H]1O[C@H](O[C@@H]2[C@H](C)O[C@H](O[C@@H]3[C@H](C)O[C@H](O[C@H]4CC[C@]5(C)[C@@H](CC[C@@H]6[C@H]5C[C@@H](O)[C@]5(C)[C@@H](C7=CC(=O)OC7)CC[C@]65O)C4)C[C@@H]3O)C[C@@H]2O)C[C@H](O)[C@@H]1O`: “inactive”; for `CCC(C)(C)C(=O)O[C@@H]1C[C@H](C)C=C2C=C[C@H](C)[C@@H](CC[C@H]3C[C@@H](O)CC(=O)O3)[C@H]21`: “inactive”.

For `CCN(CC)[C@@H](C)CN1c2ccccc2Sc2ccccc21`, the Potency entry was “inactive”. As for `O=c1cc(-c2cccc(O)c2)oc2cc(O)ccc12`, the Potency result was “inactive”. Same read-out and setting: for `CO[C@@H]1CC[C@@]2(C)[C@@H](CC[C@@]3(C)[C@H]2CC=C2[C@H]4CC(C)(C)[C@H](O)[C@@H](OC(C)=O)[C@]4(CO)[C@H](O)C[C@]23C)[C@@]1(C)CO` (tested in a mixture with another compound) the value was “inactive”; for `CN1[C@H](CC(=O)c2ccccc2)CCC[C@H]1C[C@@H](O)c1ccccc1`, “inactive”; for `CC[C@H](C(=O)[C@H](C)[C@H](O)[C@H](C)CCc1ccc(C)c(O)c1C(=O)O)[C@H]1O[C@](CC)([C@@H]2CC[C@@](O)(CC)[C@H](C)O2)C[C@H]1C`, “inactive”. The same measure, in the same setting: the same measure for `CC=C(/C(=C/C)c1ccc(O)cc1)c1ccc(O)cc1`: “inactive”; for `CC1(C)S[C@@H]2[C@H](NC(=O)[C@@H](N)c3ccccc3)C(=O)N2[C@H]1C(=O)O[C@H]1OC(=O)c2ccccc21`: “inactive”.

The target in the next test is 3',5'-cyclic-AMP phosphodiesterase 4B (Homo sapiens) (UniProt Q07343). Briefly: qHTS Assay for Inhibitors of PDE-IV (AID 607; active = well fitted activation curve with a large enough effect in the main read-out, with a control signal flat, not every such curve was filed as active). The note with it: HEK293 ACTOne CNG channel cells, membrane potential fluorescence; series mostly up to 22.9 µM. In short, it runs like this:
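The readout is membrane depolarisation from a cAMP-sensing CNG channel, detected with a potential dye at ex 535/em 590. Cells were HEK293-derived (endogenous PDE-IV) at 1000 cells/well, titrated up to 22.9 uM final.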
Consider `CCO[C@H]1O[C@@H]([C@H](COCc2ccccc2)OCc2ccccc2)[C@@H](OCc2ccccc2)[C@H]1O`, for which the compound was classed as inactive.

As to `FC(F)(F)c1ccccc1-c1ccc2ncnc(NC3CCNCC3)c2c1`, the compound was called inactive. Still for that read-out and setting: the same measure for `Cc1cc2ccc(=O)oc2cc1OC[C@@H](O)C(C)(C)O`: “inactive”.

Take `COc1cc(N[C@@H](C)CCCN)c2ncccc2c1`: the outcome was inactive. Still for that read-out and setting: for `CC(C)(C)NC(=O)[C@@H]1C[C@H]2CCCC[C@@H]2CN1C[C@H](O)[C@H](Cc1ccccc1)NC(=O)[C@@H](CC(N)=O)NC(=O)c1ccc2ccccc2n1` the value was “inactive”; for `COC(=O)C1=C(C)NC(C)=C(C(=O)OCCN(C)Cc2ccccc2)[C@H]1c1cccc([N+](=O)[O-])c1`, “inactive”; for `CC/C=C\C[C@H]1C(=O)CC[C@@H]1CC(=O)O`, “inactive”. The same measure, in the same setting: the same measure for `C[C@@H](CN1c2ccccc2Sc2ccccc21)N(C)C`: “inactive”. Same read-out and setting: for `C=Cc1c(C)c2cc3nc(cc4[nH]c(cc5nc(cc1[nH]2)C(C)=C5CCC(=O)O)c(CCC(=O)OC)c4C)[C@@]1(C)C3=CC=C(C(=O)OC)[C@H]1C(=O)OC` (tested in a mixture with another compound) the value was “inactive”; for `O=C(OC[C@@H](O)CO)c1ccccc1Nc1ccnc2cc(Cl)ccc12`, “inactive”; for `Nc1ncnc2c1ncn2[C@@H]1O[C@H](COP(=O)(O)O)[C@@H](O)[C@@H]1O`, “inactive”. As for `COc1ccc2c(c1)N(C[C@@H](C)CN(C)C)c1ccccc1S2`, the compound was called inactive. Regarding `O=C1C=CC(=O)c2c1ccc1c2ccc2ccccc21`, the result was inactive. Consider `C[C@@](N)(C(=O)O)c1cccc(CC(=O)O)c1`, for which the result was inactive. On to `NCCC(=O)N[C@@H](Cc1cnc[nH]1)C(=O)O`, for which the call was inactive. On the same count and under the same terms, the same measure for `C/C(=C\CNc1ncnc2nc[nH]c12)CO`: “inactive”; for `CCC(=O)[C@@]1(C)[C@H](C)C[C@@H]2[C@@H]3CCC4=CC(=O)C=C[C@@]4(C)[C@H]3[C@H](O)C[C@]21C`: “inactive”; for `Nc1ncn([C@H]2O[C@@H](CO)[C@@H](O)[C@@H]2O)c(=O)n1`: “inactive”. Still for that read-out and setting: for `COc1cc2ccc(=O)oc2c(O)c1O` the value was “inactive”. On the same count and under the same terms, for `C[C@@H]1O[C@H](O[C@@H]2[C@H](C)O[C@H](O[C@@H]3[C@H](C)O[C@H](O[C@H]4CC[C@]5(C)[C@@H](CC[C@@H]6[C@H]5C[C@@H](O)[C@]5(C)[C@@H](C7=CC(=O)OC7)CC[C@]65O)C4)C[C@@H]3O)C[C@@H]2O)C[C@H](O)[C@@H]1O` the value was “inactive”; for `Cc1onc(-c2c(F)cccc2Cl)c1C(=O)N[C@H]1C(=O)N2[C@H]1SC(C)(C)[C@H]2C(=O)O`, “inactive”. In the case of `CCN(CC)[C@@H](C)CN1c2ccccc2Sc2ccccc21`, the call was inactive. On the same count and under the same terms, the same measure for `O=c1cc(-c2cccc(O)c2)oc2cc(O)ccc12`: “inactive”; for `COC(=O)[C@@H]1[C@@H]2C[C@H]3c4[nH]c5cc(OC)ccc5c4CCN3C[C@@H]2C[C@H](OC(=O)/C=C\c2cc(OC)c(OC)c(OC)c2)[C@H]1OC`: “inactive”; for `CO[C@@H]1CC[C@@]2(C)[C@@H](CC[C@@]3(C)[C@H]2CC=C2[C@H]4CC(C)(C)[C@H](O)[C@@H](OC(C)=O)[C@]4(CO)[C@H](O)C[C@]23C)[C@@]1(C)CO` (tested in a mixture with another compound): “inactive”. Same read-out and setting: for `CC[C@H](C(=O)[C@H](C)[C@H](O)[C@H](C)CCc1ccc(C)c(O)c1C(=O)O)[C@H]1O[C@](CC)([C@@H]2CC[C@@](O)(CC)[C@H](C)O2)C[C@H]1C` the value was “inactive”. The same measure, in the same setting: the same measure for `CC=C(/C(=C/C)c1ccc(O)cc1)c1ccc(O)cc1`: “inactive”.

As to `CC1(C)S[C@@H]2[C@H](NC(=O)[C@@H](N)c3ccccc3)C(=O)N2[C@H]1C(=O)O[C@H]1OC(=O)c2ccccc21`, the compound was classed as inactive.
